Hits are enriched below; roughly 1.3% of the tested compounds scored in any of these assays.
STK33 inh: human STK33 kinase inhibition; inhibition, % at 12.5 µM; ADP-Glo luminescence, MBP substrate; Q9BYT3; 27,000 tested, 0.44% active; in the data active = inhibition above about 20%
ID4 SMM: binds human ID4 protein on microarray; P47928; small molecule microarray, Flag-ID4 binding, fluorescence F/B; calls only; 31,000 tested, 1.2% active; call rule not given here;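 note: a binder raises fluorescence above local background on the spot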
Target sequence (P47928 whole entry, looked up): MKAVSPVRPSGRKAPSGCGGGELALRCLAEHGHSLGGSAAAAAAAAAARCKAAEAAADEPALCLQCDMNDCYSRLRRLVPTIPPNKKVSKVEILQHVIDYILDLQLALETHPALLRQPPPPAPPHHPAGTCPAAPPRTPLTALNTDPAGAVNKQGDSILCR
Large screens that a line does not name were inactive.

CCC(=O)OCC(=O)[C@@]1(OC(=O)CC)[C@H](C)CC2C3C([C@@H](O)C[C@@]21C)[C@@]1(C)C=CC(=O)C=C1C[C@H]3Cl (stereo partly drawn)	none (no result: ID4 SMM)
Cc1nc(N)nc(CSc2ccccc2)n1	none (no result: ID4 SMM)
CN1C(=O)c2ccccc2NC(=O)/C1=C\c1ccccc1	none (no result: ID4 SMM)
Cc1[nH]c2ccccc2c1C(=O)CCC(=O)O	ID4 SMM active
C[C@@H]1CN([C@@H](C)CO)C(=O)c2cc(NS(C)(=O)=O)ccc2O[C@@H](C)CCCCO[C@H]1CN(C)S(=O)(=O)c1cccs1	ID4 SMM active (no result: STK33 inh)
COc1cc2c(cc1OC)CN(C(=O)[C@H]1[C@@H]3C(=O)O[C@@H](c4ccccc4)[C@@H](c4ccccc4)N3[C@@H](c3ccc(OCCO)cc3)[C@]13C(=O)Nc1ccc(C#CC4=CCCCC4)cc13)CC2	STK33 inh 21.8
Cc1noc(C)c1NC(=O)N(C)C[C@@H]1OCCCC[C@H](C)Oc2ccc(NS(=O)(=O)c3cn(C)cn3)cc2C(=O)N([C@@H](C)CO)C[C@H]1C	none (no result: STK33 inh)
COc1ccc(S(=O)(=O)N(C)C[C@H]2Oc3ccc(NC(=O)CCCN(C)C)cc3C(=O)N([C@H](C)CO)C[C@@H]2C)cc1	ID4 SMM active (no result: STK33 inh)
COC(=O)c1ccc(OCC(O)Cn2c(C)nc3ccccc32)cc1 (stereo not drawn)	ID4 SMM active
CNC[C@@H]1OCCCC[C@@H](C)Oc2ccc(NC(=O)Nc3ccc4c(c3)OCO4)cc2C(=O)N([C@H](C)CO)C[C@@H]1C	none (no result: ID4 SMM)
CNC[C@H]1Oc2ccc(NS(C)(=O)=O)cc2CC(=O)N([C@H](C)CO)C[C@H]1C	none
O=C1Nc2ccccc2/C1=C\c1c(Cl)[nH]c2ccccc12	STK33 inh 29.1
CCN(CC)CCCCC1CCN(CC(=O)N2c3ccccc3C(=O)Nc3cccnc32)CC1	ID4 SMM active (no result: STK33 inh)
O=C1O[C@H](c2ccccc2)[C@H](c2ccccc2)N2[C@H]1[C@@H](C(=O)N1CCCCCCC1)[C@]1(C(=O)Nc3ccc(C#CC4(O)CCCCCC4)cc31)[C@H]2c1ccc(OCCO)cc1	none (no result: ID4 SMM)
Cc1ccc2ccc(C(Nc3ccccn3)c3ccccc3Cl)c(O)c2n1 (stereo not drawn)	none
COC(=O)c1c(NC(=S)Nc2ccc(CC(=O)O)cc2)sc(C)c1C	ID4 SMM active
CC1OC(OC(=O)C2=CC3CC(C)(C)CC34C(C)OC(=O)CC24)C(O)C(O)C1O (stereo not drawn)	none
CN(C)C(=O)[C@]1(Cc2ccccc2)N=C(c2ccc(OCCCO)cc2)O[C@@H]1c1ccccc1	none (no result: ID4 SMM)
CN(C)c1ccc(/C=C2/C(=O)Nc3ccccc32)cc1	STK33 inh 33.7 (no result: ID4 SMM)
CNC[C@@H]1Oc2ncc(-c3ccccc3)cc2C(=O)N([C@H](C)CO)C[C@@H]1C	none
CNC[C@H]1Oc2ncc(C3=CCCC3)cc2C(=O)N([C@H](C)CO)C[C@H]1C	ID4 SMM active (no result: STK33 inh)
CCC(=O)c1ccc2c(c1)N(CC(C)N(C)C)c1ccccc1S2 (stereo not drawn)	none (no result: ID4 SMM)
O=C1c2ccccc2-[n+]2ccc3c([nH]c4ccccc43)c21	none (no result: ID4 SMM)
Cc1nn(-c2ccccc2)nc1-c1nnc(-c2ccc(Cl)c(Cl)c2)o1	none (no result: STK33 inh)
Cc1noc(C)c1NC(=O)N(C)C[C@H]1OCCCC[C@@H](C)Oc2ccc(NS(=O)(=O)c3cccs3)cc2C(=O)N([C@H](C)CO)C[C@H]1C	ID4 SMM active (no result: STK33 inh)
N#Cc1c(NC(=O)Cn2c(=O)oc3cc(Br)ccc32)sc2c1CCCC2	none
O=C(NCc1nc2ccccc2[nH]1)C1=C[C@@H](C2CC2)C[C@@H](OCc2ccc(CO)cc2)O1	none (no result: STK33 inh)
C[C@@H]1CN([C@H](C)CO)C(=O)c2cc(NC(=O)Nc3ccc4c(c3)OCO4)ccc2O[C@@H]1CN(C)Cc1ccncc1	none (no result: STK33 inh)
C[C@@H]1CN([C@@H](C)CO)C(=O)c2cc(NC(=O)NC3CCCCC3)ccc2O[C@@H]1CN(C)S(=O)(=O)c1ccc(Cl)cc1	none (no result: STK33 inh)
O=C(NC(Cc1ccc(O)cc1)C(=O)O)c1ccccc1 (stereo not drawn)	ID4 SMM active
O=C(C[C@H]1CC[C@H](NC(=O)C2CCC2)[C@H](CO)O1)NCCCN1CCOCC1	none (no result: STK33 inh)
O=C(COc1ccc(Cl)cc1)Nc1cccnc1	none
CNC[C@@H]1Oc2ccc(NS(C)(=O)=O)cc2CC(=O)N([C@@H](C)CO)C[C@@H]1C	ID4 SMM active
COC(=O)c1c(NC(=S)Nc2ccc([N+](=O)[O-])cc2OC)sc(C)c1C	none
CNC[C@@H]1Oc2ccc(NS(=O)(=O)c3ccccc3)cc2C(=O)N([C@H](C)CO)C[C@H]1C	none
CC(=O)C(C#N)C(=O)Nc1cc(Br)ccc1Br (stereo not drawn)	STK33 inh 22.1
COc1cc(-c2oc3cc(O)c(OC)c(O)c3c(=O)c2OC)ccc1O	none (no result: ID4 SMM)
Cc1scc2c1N(C(=O)CN1CCN(C)CC1)c1ccccc1NC2=O	none
C=CCOC(=O)[C@H]1[C@@H]2C(=O)O[C@@H](c3ccccc3)[C@@H](c3ccccc3)N2[C@@H](c2ccc(OCCOC(=O)[C@@H]3C[C@@H]4C(=O)N5CCC[C@H]5C(=O)N4[C@@H]3c3ccc(O)cc3)cc2)[C@]12C(=O)Nc1ccc(I)cc12	ID4 SMM active
O=C(NCCN1CCOCC1)c1ccc(Cl)c(S(=O)(=O)N2CCOCC2)c1	ID4 SMM active
CNC[C@H]1Oc2ncc(-c3ccc(OC)cc3)cc2C(=O)N([C@H](C)CO)C[C@H]1C	none (no result: STK33 inh)
CC1(C)CC[C@]2(C(=O)O[C@@H]3O[C@H](CO)[C@@H](O)[C@H](O)[C@H]3O)CC[C@]3(C)C(=CCC4[C@@]5(C)C[C@@H](O)[C@H](O)[C@](C)(CO)C5CC[C@]43C)C2[C@@H]1O (stereo partly drawn)	none
NCCCCCNC(=O)[C@H]1C[C@H]2C(=O)NCC(=O)N2[C@H]1c1cccc(OCCO)c1	none (no result: STK33 inh)
N#Cc1ccccc1NC(=O)CCCN1C(=O)c2ccccc2C1=O	none
CNC[C@@H]1Oc2ccc(NS(=O)(=O)c3cccs3)cc2CC(=O)N([C@H](C)CO)C[C@H]1C	ID4 SMM active
Cc1cccc(NC(=O)c2cc(NC(=O)C3CCCCC3C(=O)O)ccc2N2CCCCC2)c1 (stereo not drawn)	none
O=c1c(O[C@@H]2OC[C@H](O)[C@H](O)[C@H]2O)c(-c2ccc(O)c(O)c2)oc2cc(O)cc(O)c12	none (no result: ID4 SMM)
C=C1C(=O)O[C@@H]2/C=C(\C)[C@H](OC(C)=O)C/C=C(/C)C[C@@H](OC(=O)/C(=C/CO)CO)C12 (stereo partly drawn)	none (no result: ID4 SMM)
COc1ccc(/C=C2\Oc3cc(O)cc(O)c3C2=O)cc1O	STK33 inh 31
COc1ccc(-c2csc3ncn(CC(N)=O)c(=O)c23)cc1OC	none
CCOC(=O)c1cnc(SC2CC(=O)N(c3cccc(F)c3)C2=O)nc1N (stereo not drawn)	none
NCCCCCNC(=O)[C@@H]1C[C@@H]2C(=O)NCC(=O)N2[C@@H]1c1cccc(OCCO)c1	ID4 SMM active
Cc1cccc(NC(=O)c2cc(NC(=O)CCC(=O)O)ccc2N2CCOCC2)c1	ID4 SMM active
C[C@H](CO)N1C[C@H](C)[C@H](CN(C)S(=O)(=O)c2cccs2)OCCCC[C@H](C)Oc2ccc(NS(C)(=O)=O)cc2C1=O	none (no result: STK33 inh)
O=C1c2ccccc2CN1CCNS(=O)(=O)c1ccc2oc3ccccc3c2c1	none (no result: STK33 inh)
COc1cc(-c2oc3cc(O)cc(O)c3c(=O)c2O)ccc1O	STK33 inh 52.5
COc1cc2c(cc1OC)CN(C(=O)[C@@H]1[C@H]3C(=O)O[C@H](c4ccccc4)[C@H](c4ccccc4)N3[C@H](c3ccc(OCCO)cc3)[C@@]13C(=O)Nc1ccc(C#CC4=CCCCC4)cc13)CC2	none (no result: ID4 SMM)
COC(=O)c1cc(-c2ccccc2)sc1NC(=S)Nc1cn(C)nc1C	ID4 SMM active
C[C@@H]1CN([C@@H](C)CO)C(=O)c2cc(NC(=O)Nc3ccc4c(c3)OCO4)ccc2O[C@H]1CN(C)Cc1ccncc1	ID4 SMM active (no result: STK33 inh)
COc1ccc(CCNC(=S)n2cc(C)cn2)cc1OC	none
COc1cc(C2CC(=O)c3c(O)cc(O)cc3O2)ccc1O (stereo not drawn)	none
Cn1ccc2cc(NC(=O)Nc3cccnc3)ccc21	ID4 SMM active (no result: STK33 inh)

High-throughput results (PubChem)
